Data from PubChem BioAssay (EPA / NIEHS).
Activity calls are given as the source filed them. The calls were made as follows: active = hit-call score of the fitted dose curve at least 0.9, where 1 is the maximum; inactive = score below 0.9.

read-out: Thyroid Hormone Responsive (THRSP), THRSP (gene 7069); test: LTEA_HepaRG_THRSP: Life Technologies and Expression Analysis (LTEA) Assay for Thyroid Hormone Responsive (THRSP) using HepaRG (AID 2283536); conditions: mRNA level, 48 h; actives raise or lower the signal
Method: LTEA_HepaRG is a cell based, multiplexed-readout assay that uses HepaRG, a human liver cell line, with measurements taken at 48 hours after chemical dosing on a 96-well plate.LTEA_HepaRG_THRSP is one of 102 assay component(s) measured in the LTEA HepaRG cell culture assay. It is a marker of NR mediated metabolism.Data from the assay component LTEA_HepaRG_THRSP was analyzed into 1 endpoint. This assay endpoint, LTEA_HepaRG_THRSP, was analyzed with bidirectional fitting relative to DMSO as the negative control and baseline of activity. Using a type of inducible reporter, measures of mRNA induction for gain or loss-of-signal activity can be used to understand regulation of transcription factor activity. To generalize the intended target to other relatable targets, this assay endpoint is annotated to the growth factor intended target family, where the subfamily is NR mediated metabolism.
A total of 1060 chemcials from the ToxCast library were tested in eight-point concentration-response experiments. Cell culture and cytotoxicity assays were conducted at Thermo Fisher Scientific's Custom Services facility (Madison, WI). A single lot of human HepaRG cells (Thermo Fisher Scientific, Frederick, MD) was used for the cell culture experiments. 96-well format collagen type I coated plates of human HepaRG cells were prepared using established methods. Briefly, cryopreserved HepaRG cells were thawed, plated at a density of approximately 100,000 cells/well in HepaRG Thaw, Plate, and General Purpose media (HPRG770, Thermo Fisher Scientific), and incubated for 48 hours. 0.5% DMSO was selected as vehicle control to balance the requisite need of DMSO in HepaRG cultures to maintain differentiation (for example, baseline metabolism, proportions of hepatocytes vs. cholangiocytes), while enabling further hepatic receptor pathway activation (for example, PXR and CAR) in response to chemical exposure. 48 hours after plating, the culture medium was replaced with HepaRG Serum-Free Incudtion Media. Cells were exposed to each test chemical in duplicate and maintained in CO2 incubators for another 48 hours. Chemical plates were thawed to room temperature and 200x concentrations of treatment groups were prepared. 8-point conentration-reponse curves were made with the highest exposure at 100 uM, followed by half-log dilutions, all in 0.5% DMSO. Each test plate contained variouse controls, induction positive controls (1mM phenobarbital), cytotoxicity positive controls ([…] aflatoxin B1), vehicle controls (0.5% DMSO), and total lysis controls (0.5% DMSO). Cell morphology images were taken using an Essen IncuCyte FLR automated microscope, with six 96-well plates imaged in about 24 minutes. Images were captured and exported and JPEG files. Spent culture media was transfered to black-well plates for the LDH assay, and remaining media was sorted at -80 C for later use. Cells were treated with RLT buffer and frozen until shipped for gene expression analysis. Total RNA was isolated from the cell suspension in 75 uL of Buffer RLT (Qiagen, Germantown, MD 20874) by Quintiles/Expression Analysis (Durham, NC) using a custom isolation procedure. Total RNA from each plate well was transferred to a preamplification plate. Fluidigm's 96.96 Dynamic ArrayTM (Fluidigm, Amsterdam, the Netherlands) technology was used for gene expression analyses by quantitative reverse transcription polymerase chain reaction (qRT-PCR, performed by Quintiles/Expression Analysis, Durham, NC)89. Standard TaqManTM Assays (Applied Biosystems/ThermoFisher Scientific, Foster City, CA) were used to assess the expression of 93 genes selected based on their selectivity and sensitivity to important hepatic receptors known to be modulated by environmental chemicals; importance in human hepatocyte functionality; and hepatotoxicity. […]

SMILES	AC50	outcome
c1ccc2c(c1)Nc1ccccc1S2	32.5 µM (active)	
O=C(O)C(Cl)Cl		inactive
O=[N+]([O-])c1ccccc1		inactive
ClC1=C(Cl)C2(Cl)C3C(Cl)C(Cl)CC3C1(Cl)C2(Cl)Cl (stereo not given)		inactive
CCCCN(CCCC)SN(C)C(=O)Oc1cccc2c1OC(C)(C)C2		inactive
O=C(O)C1C(C(=O)O)C2(Cl)C(Cl)=C(Cl)C1(Cl)C2(Cl)Cl (stereo not given)		inactive
CCOP(=S)(Oc1ccc([N+](=O)[O-])cc1)c1ccccc1 (stereo not given)	50 µM (active)	
Cc1ccc(N)cc1N	4.89 µM (active)	
Cc1ccc([N+](=O)[O-])cc1C		inactive
CCN(CC)c1ccccc1		inactive
CN(C)C(=O)Cl		inactive
CC(C)(C)c1ccc(O)cc1		inactive
Nc1ccc2ccccc2c1	9.29 µM (active)	
O=P1(N(CCCl)CCCl)NCCCO1 (stereo not given)		inactive
CCC(C)(C)c1ccc(O)cc1		inactive
c1nc[nH]n1		inactive
O=P(Oc1ccccc1)(Oc1ccccc1)Oc1ccccc1		inactive
ClC(Cl)(Cl)c1ccccc1		inactive
CCCCCCCc1ccc(O)cc1		inactive
CC(Cc1ccc(OCC(=O)O)cc1)NCC(O)c1csc(C(F)(F)F)n1 (stereo not given)		inactive

SMILES	AC50	outcome
CCCN(CCC)c1c([N+](=O)[O-])cc(C(C)C)cc1[N+](=O)[O-]		inactive
CSC(C)(C)C=NO		inactive
c1cc2c3c(cccc3c1)CC2		inactive
CCNc1nc(Cl)nc(NC(C)(C)C)n1		inactive
Nc1ccc(Cl)cc1		inactive
CCCCN(CCCC)N=O		inactive
CCCCc1ccccc1		inactive
CC(C)(C)OOC(C)(C)C		inactive
ClC(Cl)c1ccccc1		inactive
CCOS(=O)(=O)OCC		inactive
Cc1ccc(O)cc1C		inactive
c1ccc(OP(Oc2ccccc2)Oc2ccccc2)cc1		inactive
[N-]=[N+]=[N-]	50 µM (active)	
Nc1cc2c3c(c1)C(c1ccccc1)=N[C@@H](NC(=O)c1cccnc1)C(=O)N3CC2		inactive
COCCOCCO		inactive
CC(Cl)(Cl)C(=O)O		inactive
O=[N+]([O-])c1ccc(Cl)c(Cl)c1	10.8 µM (active)	
Cc1cccc(N)c1		inactive
CCOP(=S)(OCC)SCSCC		inactive
CCOc1ccc(C(C)(C)COCc2cccc(Oc3ccccc3)c2)cc1		inactive
